VDR inh: Inhibitors of the vitamin D receptor (VDR): qHTS. VDR-SRC2-3 peptide fluorescence polarization, 2 h. Potency, µM, inactives show max response, negative = inhibition, most hits filed as inhibitors. 400,000 compounds, 0.93% hits. Vitamin D3 receptor (Homo sapiens), P11473. AID 504847, 2011
Target sequence (P11473 whole entry, looked up): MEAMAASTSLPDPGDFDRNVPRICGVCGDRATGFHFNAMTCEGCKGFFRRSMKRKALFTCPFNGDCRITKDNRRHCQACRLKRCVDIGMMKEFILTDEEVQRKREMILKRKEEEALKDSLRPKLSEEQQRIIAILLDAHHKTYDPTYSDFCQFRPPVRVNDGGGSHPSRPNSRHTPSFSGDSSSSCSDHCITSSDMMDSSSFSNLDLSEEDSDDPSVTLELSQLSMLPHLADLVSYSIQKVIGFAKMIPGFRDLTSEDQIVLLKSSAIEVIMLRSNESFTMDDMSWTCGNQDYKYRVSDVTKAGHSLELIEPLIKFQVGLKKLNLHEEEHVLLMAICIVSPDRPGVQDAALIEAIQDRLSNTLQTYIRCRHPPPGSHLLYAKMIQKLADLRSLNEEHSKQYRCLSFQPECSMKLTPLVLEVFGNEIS
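Reagent solutions, kept cold and dark, are dispensed first; compounds are then pinned in at 23 nl, plates briefly spun, and incubated 2 h at ambient temperature. Inhibition of VDR–SRC2-3 peptide binding is read by fluorescence polarization.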
PLK1 PBD block: qHTS for Inhibitors of PLK1-PDB (polo-like kinase 1 - polo-box domain): Primary Screen | 360,000 compounds, 2.8% hits | AID 720504, 2013 | Potency, µM, inactives show max response, negative = inhibition, actives largely listed as inhibitors | Serine/threonine-protein kinase PLK1 (Homo sapiens), P53350 | Plk1 PBD binding of FITC phosphopeptide, fluorescence polarization; also: series mostly up to about 57 µM; nearly all actives have a fitted effect of over 65% in size
Sfp PPTase inh: qHTS Assay for Inhibitors of Bacillus subtilis Sfp phosphopantetheinyl transferase (PPTase); 4'-phosphopantetheinyl transferase ffp (Bacillus subtilis), Q9F4F7; Biochemical Sfp PPTase activity, qHTS; Potency, µM, for inactives: largest response in the series, negative = inhibition, usual class: inhibitors; 310,000 compounds, 3.5% hits;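 also: the enzyme is Sfp with the accession as filed and its product quenches rhodamine fluorescence; 0% = enzyme reaction without inhibitor and -100% = no enzyme wells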
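Sfp 15 nM + cpd, 15 min RT; start w/ rhodamine-CoA 5 uM, BHQ-2-YbbR 12.5 uM (final); 50 mM Hepes pH 7.6, 10 mM MgCl2, 0.01% NP-40, 0.01% BSA; read 525/598 nm at 0 and 30 min.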
12-LOX inh: Primary qHTS assay for inhibitors of human arachidonate 12S-lipoxygenase (ALOX12): Round 2 | Polyunsaturated fatty acid lipoxygenase ALOX12 (Homo sapiens), P18054 | purified 12hLO, xylenol orange hydroperoxide absorbance | Potency, µM (highest dose often 108 µM), for the others: top-dose activity change, negative = inhibition, most hits filed as inhibitors | 580,000 compounds, 1.1% hits | AID 1671190, 2021
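Purified human 12hLO at 150 nM in 25 mM Hepes, 0.01% Triton X-100, pH 7.0, preincubated 15 min at room temperature with compound. Reaction started with 40 uM arachidonic acid, 30 min at room temperature. Hydroperoxide measured by Fe-xylenol orange, 573/405 nm absorbance ratio.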
An asterisk follows results filed as active; ? = inconclusive; . = no result shown; ! = not active in a repeat; [ ] = remark or other dose. Most compounds without a hit are left out; they make up all but 4.2% or so of the library. Calls follow the shape of the dose curve; as a rule, active = well fitted curve in the direction sought with a large enough effect; inconclusive = small, poorly fitted or top-dose-only effect, or another doubt; inactive = no such curve, though single readings can be large; an effect the other way counts as inactive or inconclusive. Unless noted, % is scaled to controls: 0 for no effect and ±100 for the full control effect; potency is read from the fitted curve at half-maximal effect.

SMILES	VDR inh	PLK1 PBD block	Sfp PPTase inh	12-LOX inh
CC1C(=O)OC2C1CCC1(C)CCC(=O)C(C)C21 (configuration not stated)	-1%	30µM*	-30%	?
COC(=O)C1(NC(=O)c2cc(Cl)ccc2Cl)CCCCCC1	.	.	.	47%
O=C(Nc1ccc(CN2CCOCC2)cc1)c1ccc(-c2cc(Cl)ccc2Cl)o1	-1%	-5%	3%	0%
CCn1c2ccccc2c2cc(CN3CCN(Cc4ccccc4F)CC3)ccc21	-8%	.	.	28µM*
Cc1ccc(N(C(=O)c2csnn2)C(C(=O)NC2CCCCC2)c2ccccn2)cc1 (configuration not stated)	5%	-5%	25%	-14%
S=C(Nc1ccc(Br)cc1Cl)Nn1cnnc1	?	9.5µM*	22µM*	?
COc1ccc(OC)c(CCNC(=O)CCc2cn(C)c3ccccc23)c1	-14%	-7%	5%	-2%
FC(F)(F)c1ccc2nc([C@H]3CCN(Cc4ccc(Cl)cc4)C3)[nH]c2c1	.	.	.	32µM*
O=C(N/N=C/C(Cl)=C/c1ccc([N+](=O)[O-])cc1)C(=O)Nc1ccc(C(=O)O)cc1	?	30µM*	?	-11%
CCOc1cc(/C=C2\COc3ccccc3C2=O)ccc1OCC(=O)N(C)C	50µM*	-10%	-21%	-6%
CC(C)c1ccc(CNCCCSc2ncccn2)cc1	-11%	?	-21%	25µM*
NCc1c(O)ccc2ccccc12	.	.	13%	?
COc1ccc2c(c1)[C@@H](NCc1nccs1)[C@H](C)[C@@H](c1ccccc1)N2C(=O)NC(C)C	.	.	.	11%
C=CCNC(=S)Nc1cccc(NC(=S)NCC=C)c1	-4%	-2%	5%	-11%
COc1ccc(S(=O)(=O)Nc2ccc(O)c3ccccc23)cc1	?	27µM*	-4%	-39%
COc1ccc(C(=O)Nc2ccc([N+](=O)[O-])cn2)cc1OC	-18%	1%	16%	-16%
CCCn1c(SCC(=O)Nc2ccccc2C(=O)OC)nc2c1c(=O)n(C)c(=O)n2C	-11%	-9%	23%	-6%
CCC(C)(C)NC(=O)CN(C(=O)CCC(=O)Nc1cc(C)ccn1)c1ccc2c(c1)OCO2	21%	0%	5%	24%
CC(=O)N/C(=N\OCc1ccc(Br)cc1)c1nonc1NC(C)=O	2%	-2%	3%	-9%
C=CCOC(=O)C1=C(C)NC(SCC(=O)Nc2nccs2)=C(C#N)C1c1cccs1 (configuration not stated)	-15%	30µM*	0%	42%
CC1(C)Nc2ccc(O)cc2-c2c1ssc2=S	?	27µM*	45µM*	45µM*
Cc1ccc(-c2ccc(/C=C/C(=O)c3ccccc3)o2)cc1	-13%	1%	11µM*	3.5µM*
CCOc1ccc(C(=O)OCC(=O)Nc2ccc3c(c2)OCCO3)cc1OC	7%	0%	.	12%
Cc1ccccc1N=C1NC(=O)/C(=C/c2cccn2-c2cccc(C(=O)O)c2)S1	-12%	17µM*	0%	?
C=CCOc1ccc(C2OC34CCCCC3C(C#N)(C#N)C2(C#N)C(=N)O4)cc1 (configuration not stated)	-25%	-28%	-5%	.
SMILES	VDR inh	PLK1 PBD block	Sfp PPTase inh	12-LOX inh
Cn1c(N)c(C#N)c2c(c1=S)COC(C)(C)C2	-3%	-8%	10%	335%
Cc1ccc(C(=O)Sc2cccccc2=O)cc1	20µM*	2.7µM*	50µM*	?
Cc1oc(-c2ccccc2)nc1CC(=O)Nc1ccc(Cl)cc1Cl	.	.	.	7.9µM*
CN(CC(=O)Nc1ccc(F)cc1)C(=O)COC(=O)/C=C/c1ccc(OC(F)F)cc1	-8%	-15%	.	-17%
O=C(OCCN1C(=O)c2cccc3c(N4CCOCC4)ccc(c23)C1=O)c1cccc(Cl)c1	9%	21µM*	5%	.
CC(=O)N[C@@H](CS)C(=O)O	-14%	-21%	35µM*!	-13%
COCC(=O)Oc1c(Sc2ccccc2[N+](=O)[O-])c(C)nn1C(C)(C)C	-22%	12µM*	?	-18%
NC(=O)c1cc(S(=O)(=O)N2CCOCC2)ccc1N1CCCC1	-20%	-9%	12%	87%
NCc1ccc(Oc2ncnc3ccccc23)cc1	.	.	.	5%[12.5 µM]
CCCOC(=O)C1=C(C)NC(=O)NC1c1ccc(Br)s1 (configuration not stated)	-7%	24µM*	-3%	?
O=C(CN1CCCCCC1)Nc1cc(C(F)(F)F)ccc1Cl	1%	-3%	6%	2%
Cc1ccccc1Cc1c(C)nc2c(C(=O)NCc3ccco3)cnn2c1C	?	-22%	50µM*	?
COc1cccc(NC(=O)C(NCCC(C)C)c2ccccc2)c1 (configuration not stated)	11%	-7%	-1%	?
CCn1c(N)c(C(N)=O)sc1=S	7%	27µM*	14µM*	?
Cc1cccc(-c2cc(=O)c3cc(Br)ccc3o2)c1	-4%	.	79µM*	.
C#CC1(O)CCN(C(C)(C)C)CC1C (configuration not stated)	.	.	.	-8%
O=C(CNc1ccccc1)N/N=C/c1ccc2c(c1)OCO2	-21%	24µM*	-1%	?
COc1ccccc1N1CCN(Cc2cc(Br)c(O)c3ncccc23)CC1	-9%	?	17%	35µM*
O=C(CSc1nnc(-c2ccco2)n1Cc1ccccc1)c1ccccc1	-21%	-14%	56µM*	0%
O=C(O)c1cc(N/N=C/c2ccc(-c3ccccc3)cc2)ccc1Cl	?	9.5µM*	-20%	-32%
O=C(Nc1ccccc1)Nc1ccc(O)c2ccccc12	50µM*	?	.	.
COc1ccc(CN(C(=O)c2ccco2)c2ccccc2)cc1	-12%	-1%	-1%	1%
COc1ccc(C(=O)Nc2ccnn2C2CCN(Cc3cnn(C)c3)CC2)cc1	-15%	27µM*	5%	-7%
CCN(CC)CCN(C(=O)c1ccc2ccccc2c1)c1nc2cc3c(cc2s1)OCO3	2%	1%	45µM*	298%
Cn1cccc1CN1CC[C@H]2C(=O)NCCCCCCN(Cc3ccncc3)[C@@H]2C1	.	.	.	90%
COc1cc(OC)c(Cl)cc1N	-29%	6.7µM*	6%	-13%
CCOc1ccc(C(CC(=O)O)NS(=O)(=O)c2ccc(C)cc2)cc1OC (configuration not stated)	-7%	21µM*	4%	0%
CN(C)/C=N/c1nc2ncc(-c3ccc(Cl)cc3)c(/N=C/N(C)C)n2n1	-8%	27µM*	22%	-11%
c1ccc(Cc2nnc3sc(-c4cccnc4)nn23)cc1	-13%	30µM*	?	-25%
